Results on nine compounds are retold here after PubChem BioAssay (NCI).

About 79,000 compounds went through this panel and 15% of them were active in at least one assay; those are over-represented in the sample as a whole. A number with no mark means an inactive call. Activity calls are given as the source filed them. No stated cut-off is given here; in the data, active means growth inhibition above about 70%; inactive means the rest.

Assay [1] can be described thus: NCI Yeast Anticancer Drug Screen. Data for the rad50 strain (AID 155).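 Further: 0% = growth of vehicle-only cultures of the same strain.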 The settings on record: S. cerevisiae rad50 strain growth inhibition, active compounds read high. The procedure, abridged:
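Genetically altered yeast (DNA repair pathway); compound treatment; growth inhibition vs vehicle ctrl.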

A short description of assay [2]: NCI Yeast Anticancer Drug Screen. Data for the mec2-1 strain (AID 157). Particulars: S. cerevisiae mec2-1 strain, active compounds read high. The procedure, abridged: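 Growth inhibition is read against vehicle-treated controls after compound exposure of the mec2-1 yeast strain, which is defective in DNA damage repair or cell cycle control.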
The nature of assay [3]: NCI Yeast Anticancer Drug Screen. Data for the sgs1 mgt1 strain (AID 161).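 Further: 0% = growth of cultures given vehicle only.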 Particulars: S. cerevisiae sgs1 mgt1 strain, active compounds read high. The procedure, abridged: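 This yeast growth screen uses a strain with defined DNA-repair lesions; compound-treated growth is compared with vehicle-treated growth.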
A short description of assay [4]: NCI Yeast Anticancer Drug Screen. Data for the cln2 rad14 strain (AID 165).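 Further: 0% = growth equal to vehicle treated cultures.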 The settings on record: S. cerevisiae cln2 rad14 strain, active compounds read high. The procedure, abridged:
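Growth inhibition, relative to vehicle-treated controls, is the read-out. The test organism is a yeast strain with defined genetic alterations, cln2 rad14.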

Assay [5] is described as follows: NCI Yeast Anticancer Drug Screen. Data for the bub3 strain (AID 167). The settings on record: S. cerevisiae bub3 mutant strain, active compounds read high. In a few lines: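 Yeast carrying a defined mutation is treated with each compound, and growth is compared with that of vehicle-exposed cells to give inhibition.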
Assay [6] can be described thus: NCI Yeast Anticancer Drug Screen. Data for the mlh1 rad18 strain (AID 175). Particulars: S. cerevisiae mlh1 rad18 strain growth inhibition, active compounds read high. In a few lines:
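Cells of a genetically altered yeast strain, deficient in DNA damage repair, were treated with compound. Their growth was then compared with that of vehicle-treated cultures to give inhibition.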

[7] abbreviates: at 5.0 µM (retest, dose inferred, filed as 0.5).
Setting [8] is: at 50.0 µM (retest, dose inferred, filed as 5.0).

On to `Nc1ccccc1N=Cc1ccccc1O`, for which the growth inhibition in assay [1] (setting [7]) was -12%; in assay [1] (setting [8]), 54%; in assay [1] (at 50.0 µM), 66.2%; in assay [2] (setting [7]) it was -4%; in assay [2] (setting [8]), 76% (active); in assay [2] (at 50.0 µM), 41.2%. The growth inhibition in assay [3] (setting [7]) was -8%; in assay [3] (setting [8]), 91% (active); in assay [3] (at 50.0 µM), 0.4%; in assay [4] (setting [7]), -18%; in assay [4] (setting [8]), 55%; in assay [4] (at 50.0 µM), 22.8%. Besides, the growth inhibition in assay [5] (setting [7]) is -12%; in assay [5] (setting [8]), 63%; in assay [5] (at 50.0 µM), 5.85%; in assay [6] (setting [7]), 3%; in assay [6] (setting [8]) it was 80% (active); in assay [6] (at 50.0 µM), 69.3%.

On to `O=C1Oc2ccccc2C(=O)/C1=C/N1C(=O)/C(=C/c2ccc([N+](=O)[O-])cc2)SC1=S`, for which the growth inhibition in assay [1] (setting [7]) is 2%; in assay [1] (setting [8]), 68%; in assay [1] (at 50.0 µM), 82.5% (active); in assay [2] (setting [7]), -4%; in assay [2] (setting [8]), 82% (active); in assay [2] (at 50.0 µM), 90% (active). The growth inhibition in assay [3] (setting [7]) is 22%; in assay [3] (setting [8]), 93% (active); in assay [3] (at 50.0 µM) it was 96.7% (active); in assay [4] (setting [7]) it was 3%; in assay [4] (setting [8]), 83% (active); in assay [4] (at 50.0 µM) it was 92.1% (active). Moreover, the growth inhibition in assay [5] (setting [7]) is 7%; in assay [5] (setting [8]), 49%; in assay [5] (at 50.0 µM), 85% (active); in assay [6] (setting [7]), 11%; in assay [6] (setting [8]), 77% (active); in assay [6] (at 50.0 µM), 86.3% (active).

`O=C1c2ccccc2C2N1CCCN2C(=O)c1sc2ccccc2c1Cl` (configuration not stated): the growth inhibition was 49% in assay [1] (setting [7]); 98% (active) in assay [1] (setting [8]); 90% (active) in assay [1] (at 50.0 µM); 30% in assay [2] (setting [7]); 99% (active) in assay [2] (setting [8]); 92% (active) in assay [2] (at 50.0 µM). For the same compound, the growth inhibition is 29% in assay [3] (setting [7]); 99% (active) in assay [3] (setting [8]); 92.8% (active) in assay [3] (at 50.0 µM); 28% in assay [4] (setting [7]); 96% (active) in assay [4] (setting [8]); 90.3% (active) in assay [4] (at 50.0 µM). For the same compound, the growth inhibition is 35% in assay [5] (setting [7]); 98% (active) in assay [5] (setting [8]); 92% (active) in assay [5] (at 50.0 µM); 44% in assay [6] (setting [7]); 98% (active) in assay [6] (setting [8]); 90.5% (active) in assay [6] (at 50.0 µM).

Consider `COC(=O)CCC(C)C1CCC2C3CCC4CC(SC(=N)N)CCC4(C)C3CC(O)C12C` (configuration not stated), for which the growth inhibition is 95% (active) in assay [1] (setting [7]); 99% (active) in assay [1] (setting [8]); 99.1% (active) in assay [1] (at 50.0 µM); 23% in assay [2] (setting [7]); 99% (active) in assay [2] (setting [8]); 99.7% (active) in assay [2] (at 50.0 µM). Further, the growth inhibition is 98% (active) in assay [3] (setting [7]); 99% (active) in assay [3] (setting [8]); 99.7% (active) in assay [3] (at 50.0 µM); 63% in assay [4] (setting [7]); 99% (active) in assay [4] (setting [8]); 99.2% (active) in assay [4] (at 50.0 µM). Also, the growth inhibition in assay [5] (setting [7]) is 99% (active); in assay [5] (setting [8]), 99% (active); in assay [5] (at 50.0 µM), 99.3% (active); in assay [6] (setting [7]) it was 84% (active); in assay [6] (setting [8]), 99% (active); in assay [6] (at 50.0 µM), 99.4% (active).

For `COc1c2c(c(C)c3ccc4ccccc4c13)CCN=C2`, the growth inhibition was -11% in assay [1] (setting [7]); 93% (active) in assay [1] (setting [8]); 80.2% (active) in assay [1] (at 50.0 µM); -4% in assay [2] (setting [7]); 95% (active) in assay [2] (setting [8]); 43.3% in assay [2] (at 50.0 µM). Besides, the growth inhibition in assay [3] (setting [7]) is -5%; in assay [3] (setting [8]), 96% (active); in assay [3] (at 50.0 µM), 88.2% (active); in assay [4] (setting [7]), -9%; in assay [4] (setting [8]), 83% (active); in assay [4] (at 50.0 µM), 13.4%. Also, the growth inhibition in assay [5] (setting [7]) is 10%; in assay [5] (setting [8]), 96% (active); in assay [5] (at 50.0 µM) it was 79.2% (active); in assay [6] (setting [7]) it was -9%; in assay [6] (setting [8]), 93% (active); in assay [6] (at 50.0 µM) it was 79.9% (active).

In the case of `O=C(N=Nc1cccc(Cl)c1)NNc1cccc(Cl)c1`, the growth inhibition in assay [1] (setting [7]) was 12%; in assay [1] (setting [8]), 98% (active); in assay [1] (at 50.0 µM) it was 85.8% (active); in assay [2] (setting [7]), -11%; in assay [2] (setting [8]) it was 99% (active); in assay [2] (at 50.0 µM) it was 90.6% (active). Further, the growth inhibition in assay [3] (setting [7]) is -9%; in assay [3] (setting [8]), 91% (active); in assay [3] (at 50.0 µM), 83.2% (active); in assay [4] (setting [7]), 26%; in assay [4] (setting [8]) it was 99% (active); in assay [4] (at 50.0 µM) it was 83.5% (active). The growth inhibition is -24% in assay [5] (setting [7]); 99% (active) in assay [5] (setting [8]); 86.3% (active) in assay [5] (at 50.0 µM); -6% in assay [6] (setting [7]); 98% (active) in assay [6] (setting [8]); 85.4% (active) in assay [6] (at 50.0 µM).

In the case of `COc1ccc(/C(=N\Nc2ccc(Br)cc2)c2ccccc2/C(=N/Nc2ccc(Br)cc2)c2ccccc2OC)cc1`, the growth inhibition in assay [1] (setting [7]) was 1%; in assay [1] (setting [8]), -3%; in assay [1] (at 50.0 µM) it was 96% (active); in assay [2] (setting [7]), -13%; in assay [2] (setting [8]), 11%; in assay [2] (at 50.0 µM), 76.3% (active). Also, the growth inhibition in assay [3] (setting [7]) was 5%; in assay [3] (setting [8]) it was 18%; in assay [3] (at 50.0 µM) it was 97.2% (active); in assay [4] (setting [7]) it was 2%; in assay [4] (setting [8]), 11%; in assay [4] (at 50.0 µM), 54.6%. Besides, the growth inhibition is -7% in assay [5] (setting [7]); 20% in assay [5] (setting [8]); 93.5% (active) in assay [5] (at 50.0 µM); 11% in assay [6] (setting [7]); 33% in assay [6] (setting [8]); 96.3% (active) in assay [6] (at 50.0 µM).

Take `Cc1cc(C(=O)c2ccccc2)ccc1O`: the growth inhibition in assay [1] (setting [7]) was 2%; in assay [1] (setting [8]) it was 33%; in assay [1] (at 50.0 µM), 48%; in assay [2] (setting [7]), -6%; in assay [2] (setting [8]), 36%; in assay [2] (at 50.0 µM), 36.9%. Besides, the growth inhibition is 3% in assay [3] (setting [7]); 47% in assay [3] (setting [8]); 46.6% in assay [3] (at 50.0 µM); -7% in assay [4] (setting [7]); -16% in assay [4] (setting [8]); -8.4% in assay [4] (at 50.0 µM). The growth inhibition was -3% in assay [5] (setting [7]); 3% in assay [5] (setting [8]); 48.7% in assay [5] (at 50.0 µM); -2% in assay [6] (setting [7]); 36% in assay [6] (setting [8]); 70.1% (active) in assay [6] (at 50.0 µM).

On to `CC1(CO)CCCC2(C)C3=C(CCCC3)CCC12` (configuration not stated), for which the growth inhibition was -102% in assay [1] (setting [7]); 94% (active) in assay [1] (setting [8]); -3.55% in assay [1] (at 50.0 µM); -56% in assay [2] (setting [7]); 96% (active) in assay [2] (setting [8]); 52.1% in assay [2] (at 50.0 µM). The growth inhibition in assay [3] (setting [7]) was -60%; in assay [3] (setting [8]) it was 96% (active); in assay [3] (at 50.0 µM) it was 46.1%; in assay [4] (setting [7]) it was -60%; in assay [4] (setting [8]), 95% (active); in assay [4] (at 50.0 µM) it was 10.1%. Besides, the growth inhibition in assay [5] (setting [7]) is -67%; in assay [5] (setting [8]), 95% (active); in assay [5] (at 50.0 µM), 42%; in assay [6] (setting [7]), -108%; in assay [6] (setting [8]), 95% (active); in assay [6] (at 50.0 µM), 46.4%.
